Source: PubChem BioAssay (NCATS)
Records with an inconclusive call do not appear. Entries that show only a call come without a potency. The source made the active and inactive calls. Unless noted, calls come from the whole dose curve; as a rule, active = well fitted curve in the direction sought with a large enough effect; inconclusive = small, poorly fitted or top-dose-only effect, or another doubt; inactive = no such curve, though single readings can be large; an effect the other way counts as inactive or inconclusive.

Key:
[1] = Primary qHTS for small molecule stabilizers of the endoplasmic reticulum resident proteome: Secreted ER Calcium Modulated Protein (SERCaMP) assay (AID 1508630)
How it was run: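 The SH-SY5Y reporter protocol was run at 3 concentrations up to 38.3 uM (primary) or 11 concentrations (follow-up): 16 h compound, 100 nM thapsigargin for 4 h, then extracellular luciferase luminescence.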

[2] = molecular target: Calcium and integrin-binding protein 1 (Homo sapiens) (UniProt Q99828); assay: Primary qHTS for Identification of Calcium Integrin Binding Protein 1 (CIB1) Competitor (AID 1508620);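 note: GST tagged CIB1 binding a fluorescein labelled alphaIIb integrin peptide tracer; top concentration of the series differs between compounds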
How it was run: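 Fluorescence polarization competition: CIB1-GST (1 uM final) preincubated with compound 15 min at room temperature, then FITC-labeled alphaIIb peptide (100 nM final) added for another 15 min. Polarization read at Ex 480/Em 540.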

[3] = molecular target: Cytochrome P450 2D6 (Homo sapiens) (UniProt P10635); assay: Cytochrome P450 family 2 subfamily D member 6 (CYP2D6) small molecule antagonists: luciferase biochemical (cell-free) qHTS assay (AID 1645840; active = well fitted curve in the direction sought with a large enough effect in the repeat runs; an effect the other way counts as inactive or inconclusive; note: nearly all actives have a fitted effect of over 55% in size; note: potency is the fitted concentration of half-maximal effect)
How it was run: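 P450-Glo CYP2D6 system: proluciferin substrate converted by enzyme to luciferin, read by luminescence proportional to activity. Enzyme-substrate mix with compound 10 min at room temperature, then NADPH regeneration 1 h before detection reagent.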

[4] = molecular target: Cytochrome P450 3A4 (Homo sapiens) (UniProt P08684); assay: Cytochrome P450 family 3 subfamily A member 4 (CYP3A4) small molecule antagonists: luciferase qHTS assay (AID 1645841; active = well fitted curve in the direction sought with a large enough effect in the repeat runs; an effect the other way counts as inactive or inconclusive; note: nearly all actives have a fitted effect of over 45% in size)
How it was run: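 P450-Glo CYP3A4 enzyme with proluciferin substrate was preincubated with DMSO-dissolved compounds for 10 min at room temperature. NADPH regeneration solution started a 1 h reaction. Detection reagent stopped it, and luminescence was read after 20 min.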

Sequence of Cytochrome P450 2D6 (Homo sapiens) (P10635 whole entry, looked up): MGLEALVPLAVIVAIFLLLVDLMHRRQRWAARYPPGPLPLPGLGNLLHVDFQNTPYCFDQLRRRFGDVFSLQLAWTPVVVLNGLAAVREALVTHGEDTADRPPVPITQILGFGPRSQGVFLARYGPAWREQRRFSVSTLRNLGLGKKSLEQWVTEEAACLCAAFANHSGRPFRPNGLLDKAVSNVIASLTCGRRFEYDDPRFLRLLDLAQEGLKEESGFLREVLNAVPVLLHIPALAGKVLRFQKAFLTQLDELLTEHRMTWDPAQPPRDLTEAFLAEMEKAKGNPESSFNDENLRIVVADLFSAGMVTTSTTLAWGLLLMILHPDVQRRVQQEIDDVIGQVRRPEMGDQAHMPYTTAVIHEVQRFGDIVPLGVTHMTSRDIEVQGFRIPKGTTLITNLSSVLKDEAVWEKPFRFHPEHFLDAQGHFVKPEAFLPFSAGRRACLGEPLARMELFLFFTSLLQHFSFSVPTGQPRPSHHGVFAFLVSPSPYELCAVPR
Sequence of Calcium and integrin-binding protein 1 (Homo sapiens) (Q99828 whole entry, looked up): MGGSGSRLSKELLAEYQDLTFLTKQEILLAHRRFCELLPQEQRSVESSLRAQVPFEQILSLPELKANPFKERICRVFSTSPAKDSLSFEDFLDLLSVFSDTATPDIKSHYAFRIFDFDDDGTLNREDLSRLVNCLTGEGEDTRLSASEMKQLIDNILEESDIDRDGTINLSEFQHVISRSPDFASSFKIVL
Sequence of Cytochrome P450 3A4 (Homo sapiens) (P08684 whole entry, looked up): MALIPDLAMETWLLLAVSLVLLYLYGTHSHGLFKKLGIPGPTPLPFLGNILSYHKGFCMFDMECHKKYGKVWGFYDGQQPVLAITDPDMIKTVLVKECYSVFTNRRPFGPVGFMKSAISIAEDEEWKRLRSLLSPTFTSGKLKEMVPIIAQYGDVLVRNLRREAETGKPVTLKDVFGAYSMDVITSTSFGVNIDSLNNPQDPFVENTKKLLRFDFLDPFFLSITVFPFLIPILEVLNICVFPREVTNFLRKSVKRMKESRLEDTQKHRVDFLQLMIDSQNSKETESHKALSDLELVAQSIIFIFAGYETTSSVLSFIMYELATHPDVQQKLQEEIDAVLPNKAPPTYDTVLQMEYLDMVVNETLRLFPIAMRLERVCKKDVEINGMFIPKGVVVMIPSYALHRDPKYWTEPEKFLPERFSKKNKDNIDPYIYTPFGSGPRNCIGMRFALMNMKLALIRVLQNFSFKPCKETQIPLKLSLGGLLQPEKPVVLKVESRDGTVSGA

Compound | Potency [1] | Potency [2] | Potency [3] | outcome [4]
COc1ccc(-c2cc(=O)c3c(O)cc(O)cc3o2)cc1O | inactive | – | – | –
CC1(C)Cc2c(sc(NC(=S)NC(=O)c3ccccc3)c2C(=O)O)CO1 | inactive | inactive | inactive | –
Cc1ccn(-c2ccc(-c3ncco3)cc2)c(=O)c1-c1ccc2nc(N)ncc2c1 | inactive | inactive | 16.9 µM (active) | –
COc1ccc2cc(-c3nc(-c4ccc(S(C)=O)cc4)[nH]c3-c3ccncc3)ccc2c1 (stereo not given) | – | inactive | 3.38 µM (active) | –
CCCCCCCCCCCC1=C(O)C(=O)C=C(O)C1=O | inactive | inactive | inactive | inactive
CCS(=O)(=O)N1CC(CC#N)(n2cc(-c3ncnc4[nH]ccc34)cn2)C1 | inactive | inactive | inactive | –
CCC(=O)NC[C@H](Cc1ccc(OCCc2nc(-c3ccccc3)oc2C)cc1)NC(C)=CC(=O)c1ccc(C(F)(F)F)cc1 | inactive | inactive | – | –
CCc1ccc(OCc2ccccc2C(=O)Nc2ccc3nc(C)cc(N)c3c2)cc1 | inactive | inactive | 0.213 µM (active) | –
Cc1ccc([C@@H]2O[C@H](CO)[C@@H](O)[C@H](O)[C@@H]2O)cc1Cc1ccc(-c2ccc(F)cc2)s1 | inactive | inactive | 23.9 µM (active) | –
Cc1ccc(C(C)(O)c2nc3ccccc3s2)c(C)c1 (stereo not given) | inactive | inactive | – | –
Cc1ccc(Nc2cc(-c3cccc(N4C(=O)c5ccccc5C4=O)c3)ncn2)cc1NS(C)(=O)=O | inactive | inactive | inactive | –
CC(C)C(=O)Nc1ncc(-c2cc(C(F)F)nn2-c2c(Cl)cccc2Cl)s1 | inactive | inactive | 10.7 µM (active) | –
O=C(Nc1cccc(Br)c1)c1cccc(S(=O)(=O)N2CCCCCC2)c1 | inactive | inactive | – | –
CC(C)n1nc(-c2ccc3oc(N)nc3c2)c2c(N)ncnc21 | inactive | inactive | inactive | –
COc1ccc2c(Oc3ccc(NC(=O)c4c(C)n(CC(C)(C)O)n(-c5ccccc5)c4=O)cc3F)ccnc2c1 | inactive | inactive | inactive | –
